Our source for the inhibition values is PubChem BioAssay AID1852 (Sanford-Burnham Center for Chemical Genomics, 2009).

Hit rate of the full screen: of about 2,500 compounds, about 1,100 (44%) were called active.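 Rule for the calls: active = inhibition above 50% at 4 µM in the single-point screen; inactive = inhibition of 50% or less.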 The set was probably picked from earlier hits. Some of the results follow.

For orientation: inhibition means the relative decrease from the control value, in per cent.

The experiment in a line: blockers of TNF-a NF-kB luciferase induction – cell-based, HEK293T NF-kB-Luc, luminescence, selectivity assay for NOD1/NOD2 signaling inhibitor project, primary screen (AID 1852). The following applies: TNF-a induced, 14 h, at 4 µM, active compounds read high.
For the molecule `O=C1C(=O)N(c2nccs2)C(c2ccccc2)/C1=C(\O)c1ccc2c(c1)OCCO2` (centres undefined), the inhibition is 31.4% (inactive). The result for `CC(C(=O)Nc1cccc([N+](=O)[O-])c1)N(c1ccccc1)S(C)(=O)=O` (centres undefined) reads -12.9% (inactive). Consider `O=C(Nc1ccccc1C(=O)O)c1cc(S(=O)(=O)Nc2ccccc2)ccc1Cl`, for which the inhibition is 58.9% (active). For `CCCn1c(SCC(=O)Nc2nc3c(s2)CCCC3)nc2c1c(=O)n(C)c(=O)n2C` the value was 71.4% (active); for `S=C(Nc1ccc(Oc2ccccc2)cc1)N1CCN(c2ccccn2)CC1`, 21% (inactive).

As for `CCn1c(Oc2ccccc2F)nc2c1c(=O)n(C)c(=O)n2C`, the inhibition is 69.1% (active).

`O=c1nc(/C=C/c2ccccc2C(F)(F)F)cc(C(F)(F)F)[nH]1`: the inhibition is -14.4% (inactive). For the molecule `COc1ccc(NC(=S)NC(NC(=O)c2ccc(Cl)cc2Cl)C(Cl)(Cl)Cl)c([N+](=O)[O-])c1` (centres undefined), the inhibition is 34.9% (inactive). Regarding `CCc1cc(C(=O)NC2CCCN(Cc3ccccc3F)C2)n(C)n1` (centres undefined), the inhibition is 57.5% (active). With `Nc1ccc(S(=O)(=O)Nc2nccc(/C=C/c3ccc(Cl)cc3Cl)n2)cc1`, the inhibition was 4% (inactive). Take `COc1ccc(NC(=S)N2CCN(C/C=C/c3ccccc3)CC2)c(OC)c1`: the inhibition is 57.8% (active). Consider `COc1ccc(-c2cn[nH]c2-c2ccc(OCc3ccc(F)cc3)cc2O)cc1OC`, for which the inhibition is 4.6% (inactive). Take `Cc1nc2ccc(NC(=O)c3cccc(S(=O)(=O)N(C)c4ccccc4)c3)cc2s1`: the inhibition is 53.4% (active). For `Cc1ccc(C(=O)c2cnc3cc4c(cc3c2S(=O)(=O)c2ccccc2)OCCO4)cc1`, the inhibition was -56.6% (inactive). For `N#Cc1cccc(NC(=O)Cn2cnc(S(=O)(=O)N3CCc4ccccc43)c2)c1` the value was 8.2% (inactive); for `Cc1cccc(C2=NC(C(F)(F)F)(C(F)(F)F)c3c(n(-c4ccc(F)cc4)c(=O)[nH]c3=O)N2)c1`, -13.7% (inactive); for `Cc1ccc(Cl)cc1NC1=C/C(=N\S(=O)(=O)c2cccs2)c2ccccc2C1=O`, 102% (active). For `CCS(=O)(=O)c1ncc(Cl)c(C(=O)Nc2ccc(S(=O)(=O)N(C)c3ccccc3)cc2)n1` the value was 88.3% (active); for `Cc1cc(C(=O)COc2cccnc2[N+](=O)[O-])c(C)n1-c1ccccc1F`, 38.6% (inactive). For the molecule `N#CC1=C(N)C(C#N)(C#N)C(c2cccnc2)C2CC(c3ccccc3)CC=C12` (centres undefined), the inhibition was 83.6% (active). Consider `O=C(CCCc1nc(-c2ccc(Cl)cc2)no1)NC1CCCCC1`, for which the inhibition was 28.3% (inactive).

With `COc1ccccc1CNC(=O)C1CCN(C(=O)[C@@H]2Cc3ccccc3CN2)CC1`, the inhibition is 14.5% (inactive). `Cc1ccc(NC(=O)CSc2nc(C)c(Cc3ccccc3)c(=O)[nH]2)cc1`: the inhibition is 20% (inactive).

With `O=C(CCl)Nc1ccccc1C(=O)NCc1ccccc1`, the inhibition was -4% (inactive).

For `O=C(c1cc(COc2cccc3cnccc23)on1)N1CCC(c2ccccc2Cl)C1` (centres undefined), the inhibition is 72.7% (active). The result for `COC(=O)c1scc(C#N)c1N/N=C(\C#N)S(=O)(=O)c1ccc(Cl)cc1` reads -8.6% (inactive); that for `O=c1cc(C(F)(F)F)[nH]c2ccc(C(F)(F)F)cc12`, 73.1% (active).

Turning to `NC(=O)c1cc2ccncc2c2ccccc12`, the inhibition is 90.8% (active).

As to `COc1ccc(-c2cc(C)no2)cc1S(=O)(=O)N1CCN(c2ccccc2F)CC1`, the inhibition was 49.7% (inactive). In the case of `O=C(CCl)N(c1ccccc1)c1ccccc1`, the inhibition was 63.7% (active). As to `CC(C)(C)C1C/C(=C/c2ccccn2)C(=O)/C(=C/c2ccccn2)C1` (centres undefined), the inhibition was 103% (active).

Turning to `Cc1nc([N+](=O)[O-])c(Sc2nc3ccccc3[nH]2)n1Cc1ccccc1`, the inhibition is 36.1% (inactive). For `COc1ccc2c(c1)c(C(C)=O)c(C)n2-c1ccc(C(C)=O)cc1`, the inhibition is 71.3% (active).

Consider `COc1cccc(/C=C/c2ccc3ccccc3n2)c1OC(C)=O`, for which the inhibition is -25.7% (inactive). For `CC(Sc1nnc2c(n1)[nH]c1ccccc12)C(=O)NC1CCCCC1` (centres undefined) the value was 30% (inactive); for `Cc1ccc(C(=O)Sc2cccccc2=O)cc1`, 103% (active); for `C=CCn1c(C)cc(C(=O)COc2ccc(C)nc2[N+](=O)[O-])c1C`, 30% (inactive). As for `Cc1cc(OCC(=O)Nc2ccncc2)cc(C)c1Br`, the inhibition was 34.4% (inactive). As for `CC(C)Cn1c(N)c(C(=O)CSc2ccc3c(c2)OCCO3)c(=O)n(C)c1=O`, the inhibition is 82.1% (active).

In the case of `O=C(CSc1nnc2ccc3ccccc3n12)N1CCOCC1`, the inhibition was -57.3% (inactive). For `Cc1[nH]n(-c2cccc(Cl)c2)c(=O)c1-c1ccc(Cl)cc1` the value was 51.9% (active); for `CC(C)c1ccc(-c2csc(NC(=O)c3cccs3)c2C(=O)O)cc1`, 16.6% (inactive). The result for `COc1ccc(-c2cc(C(F)(F)F)nc(S(=O)(=O)CCCC(=O)Nc3cccc(O)c3)n2)cc1OC` reads 81.5% (active); that for `O=C(Nc1ccc(F)cc1)c1ccc(CN2CCc3ccccc3C2)cc1`, 87.4% (active). Take `O=C(Nc1ccc(S(=O)(=O)Nc2ccc(F)cc2)cc1)c1ccc(CN2CCOCC2)cc1`: the inhibition was 61.1% (active).

Consider `O=C(NCc1ccccc1)C1CCCN1S(=O)(=O)c1ccc(F)cc1` (centres undefined), for which the inhibition was 21.4% (inactive). Consider `Oc1c(I)cc(Cl)c2cccnc12`, for which the inhibition was 104% (active). The result for `NC(=O)c1sc2nc3c(c(-c4ccco4)c2c1N)CCCC3` reads 83.5% (active); that for `Cc1ccc(-c2n[nH]c(=S)n2/N=C/c2ccncc2)cc1`, 4.6% (inactive). Consider `COc1cccc(CNc2ncnc3cc(Cl)ccc23)c1`, for which the inhibition is 49.2% (inactive). In the case of `CCc1ccc(NC(=O)C2CCN(S(=O)(=O)c3ccc4c(c3)CC(C)N4C(C)=O)CC2)cc1` (centres undefined), the inhibition is 70% (active). With `c1cnc(N2CCN(c3ccc4ccccc4n3)CC2)nc1`, the inhibition is -118% (inactive). As to `COc1ccc(-n2nnnc2S(=O)(=O)CC(=O)N2CCCCC2)cc1`, the inhibition is 102% (active). On to `COc1ccccc1-c1nnc(Nc2nc3c(OC)cccc3s2)o1`, for which the inhibition is 27.9% (inactive). In the case of `C=C1C(=O)[C@@]23[C@H](O)C[C@@H]4C(C)(C)CC[C@H](O)[C@@]4(C)[C@@H]2CC[C@@H]1[C@H]3O`, the inhibition is 68.9% (active). For `CCCc1nc(SCC(=O)N2CCC(Cc3ccccc3)CC2)c2c(=O)n(C)c(=O)n(C)c2n1`, the inhibition was -11.3% (inactive).

Consider `CC1CCCC(NC(=O)NC(=O)CCl)C1C` (centres undefined), for which the inhibition is 69.1% (active). For the molecule `S=C(NNc1ccnc2cc(Cl)ccc12)Nc1ccc(Cl)cc1Cl`, the inhibition was 43.7% (inactive).

In the case of `COCCC1CCCCN1C(=O)c1cc(COc2ccc(-n3cncn3)cc2)on1` (centres undefined), the inhibition is 15.4% (inactive). Regarding `O=C(CCl)Nc1c2c(nn1-c1ccccc1)CSC2`, the inhibition is -6.5% (inactive). On to `Cc1csc2ncnc(N3CCN(S(=O)(=O)c4cccc(C(F)(F)F)c4)CC3)c12`, for which the inhibition was 44.4% (inactive). For `COCCN(CC(=O)NC1CCCCC1)C(=O)/C=C/C(=O)c1ccc(OC)cc1O` the value was 22.3% (inactive). With `Cc1ccc(NC(=O)c2cnc(N3CCN(c4ccccn4)CC3)c3ccccc23)c(Br)c1`, the inhibition is 99.8% (active). For `O=C(NC(=S)N(CCCCO)C1CCCCC1)c1sc2ccccc2c1Cl` the value was 104% (active); for `COc1cc(Nc2c3ccccc3nc3ccccc23)cc(OC)c1OC`, -0.2% (inactive); for `COc1ccc(Nc2ncnc3ccc(Br)cc23)cc1OC`, 64.4% (active). On to `Cc1ccc(O)c(C(=O)c2cc(C#N)c3nc4ccccc4n3c2)c1`, for which the inhibition is 33% (inactive). The result for `COc1cc(C(=O)Nc2sc3c(c2C(=O)NCc2ccco2)CCCC3)cc(OC)c1OC` reads -39.2% (inactive).

On to `O=C(NC(c1ccc(Cl)cc1)c1c(O)ccc2ccccc12)c1ccccc1` (centres undefined), for which the inhibition is 78.3% (active). For `COc1ccc(S(=O)(=O)N2CCCC(C(=O)NCc3ccncc3)C2)cc1Cl` (centres undefined), the inhibition is 8.9% (inactive).

In the case of `CCOC(=O)C1CCN(C(=O)Cn2cnc3sc(C)c(S(=O)(=O)N4CCC(C)CC4)c3c2=O)CC1`, the inhibition is 55.3% (active).

On to `CCOc1ccc(-c2nc(CSCC(=O)N3CCN(c4cccc(OC)c4)CC3)c(C)o2)cc1`, for which the inhibition is 49.3% (inactive). For `COc1ccccc1-c1nnc(Sc2nc([N+](=O)[O-])nn2C)o1` the value was 54.9% (active); for `COc1ccc2cc3cc(C(=O)NCCc4ccc(OC)c(OC)c4)oc3nc2c1`, -4.4% (inactive). Take `Oc1c(Cl)cc(Cl)cc1/C=C/c1ccc2cccc(O)c2n1`: the inhibition is 37.4% (inactive). Take `CCCCCCCCn1c2c(c(=N)c3c1CCC3)CCCC2`: the inhibition was 79.5% (active). Regarding `Cc1ccc(N(Cc2cc(=O)[nH]c3ccccc23)C(=O)CCl)cc1`, the inhibition is 106% (active). For `O=C(CN1CCc2cc3c(cc2C1)OCCCO3)Nc1c(F)cccc1F`, the inhibition was -3.8% (inactive). Consider `CCC(C)Cn1c(C(C)C)nc2ccccc21` (centres undefined), for which the inhibition was -3% (inactive).

As for `COc1ccc(CNS(=O)(=O)c2ccc3c(c2)CC(C)N3C(=O)C2CC2)cc1` (centres undefined), the inhibition was 30% (inactive). For `COc1ccccc1NS(=O)(=O)c1cccc(NC(=O)c2ccc3ccccc3n2)c1`, the inhibition was 15.4% (inactive).

In the case of `CCN(CC)CCNC(=O)c1ccc(NC(=O)C2CCN(c3ncnc4sc(C)c(C)c34)CC2)cc1`, the inhibition was 43.8% (inactive). For `Cc1ccc(C)c(S(=O)(=O)/N=C2\C=C(NS(=O)(=O)c3ccccc3)C(=O)c3ccccc32)c1`, the inhibition was 102% (active). With `COc1ccc(CNc2nc3c(c(=O)n(Cc4ccc(Br)cc4)c(=O)n3C)n2C)cc1`, the inhibition is 15.5% (inactive). For `CN(C)S(=O)(=O)Oc1cccc(C(=O)Nc2ccc(Cl)c(Cl)c2)c1`, the inhibition is -28.2% (inactive). For `Cc1nc(Sc2ccc(Br)cc2)c(C#N)c(C)c1[N+](=O)[O-]` the value was -8.7% (inactive); for `Cn1c(=O)c(C#N)c(-c2ccc(F)cc2)c2cc(C(=O)c3cc(Cl)cc(Cl)c3O)cnc21`, 95.8% (active). The result for `Cc1ccc(S(=O)(=O)Nc2ccc(O)c3ccccc23)c(C)c1` reads 92.3% (active). With `O=C(N/N=C/c1ccccn1)c1cc(-c2ccccc2)nc2ccccc12`, the inhibition was 99.1% (active).
